Laboratory results: PubChem BioAssay (NCATS)
Values joined by “and” are separate entries in the source; they are usually repeats but may differ in a detail not shown here. Equal values may be shown once. Results filed as inconclusive are left out. Active and inactive are the calls of the source. Unless noted, calls follow the shape of the dose curve; as a rule, active = well fitted curve in the direction sought with a large enough effect; inconclusive = small, poorly fitted or top-dose-only effect, or another doubt; inactive = no such curve, though single readings can be large; an effect the other way counts as inactive or inconclusive.

Key:
[1] = qHTS assay for small molecule disruptors of the mitochondrial membrane potential - 5 hr assay (AID 651755; calls by dose curve; also: nearly all actives have a fitted effect of over 40% in size; also: potency is read from the fitted curve at half-maximal effect)
Procedure, shortened: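 HepG2 cells, attached overnight at 37C, were exposed to compound or DMSO for 5 hr at 37C, 5% CO2. Mito-MPS dye was then added for 30 min, and fluorescence read at 490/535 nm (monomers) and 540/590 nm (aggregates).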

[2] = molecular target: Tumor necrosis factor (Homo sapiens) (UniProt P01375); experiment: qHTS assay to identify small molecules that stimulate Tumor Necrosis Factor-alpha (TNF-alpha) secretion (AID 651757; active = well fitted curve in the direction sought with a large enough effect in the signal ratio; the % refers to the signal ratio; also: 0% is about no effect)
Chain of Tumor necrosis factor (Homo sapiens) (P01375 whole entry, looked up): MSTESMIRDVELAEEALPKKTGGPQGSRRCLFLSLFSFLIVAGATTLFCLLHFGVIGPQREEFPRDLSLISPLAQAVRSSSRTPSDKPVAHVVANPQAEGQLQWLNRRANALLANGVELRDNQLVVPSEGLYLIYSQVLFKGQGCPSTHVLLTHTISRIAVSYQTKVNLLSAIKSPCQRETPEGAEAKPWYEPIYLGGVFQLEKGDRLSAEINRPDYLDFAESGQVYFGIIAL
Procedure, shortened: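 THP-1 cells were exposed to compounds for 17 hrs at 37 C, after which secreted TNF-alpha was measured by homogeneous HTRF (TR-FRET) using cryptate- and XL665-labeled anti-TNF-alpha antibodies, read after 3 hr at room temperature.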

[3] = qHTS assay for environmental chemicals that activate the Aryl hydrocarbon Receptor (AhR) signaling pathway (AID 651777); settings: 1A2-DRE human hepatoma cells, luciferase, 24 h; activation: active compounds read high; also: % of control where 0% means no effect; nearly all actives have a fitted effect of over 15% in size
Procedure, shortened: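 Luminescence (One-Glo, 30 min, room temperature) reports AhR-driven luciferase in stably transfected human hepatoma cells bearing DRE and CYP1A2 promoter. Cells (1,200/well) were treated with compound for 24 hr at 37 C in qHTS format.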

[4] = molecular target: Peroxisome proliferator-activated receptor alpha (Homo sapiens) (UniProt Q07869); experiment: qHTS assay for small molecule agonists of the peroxisome proliferator-activated receptor alpha (PPARalpha) signaling pathway (AID 651778); settings: PathHunter PPARalpha complementation, chemiluminescence, 6 h; active compounds read high; also: % of control where 0% means no effect
Chain of Peroxisome proliferator-activated receptor alpha (Homo sapiens) (Q07869 whole entry, looked up): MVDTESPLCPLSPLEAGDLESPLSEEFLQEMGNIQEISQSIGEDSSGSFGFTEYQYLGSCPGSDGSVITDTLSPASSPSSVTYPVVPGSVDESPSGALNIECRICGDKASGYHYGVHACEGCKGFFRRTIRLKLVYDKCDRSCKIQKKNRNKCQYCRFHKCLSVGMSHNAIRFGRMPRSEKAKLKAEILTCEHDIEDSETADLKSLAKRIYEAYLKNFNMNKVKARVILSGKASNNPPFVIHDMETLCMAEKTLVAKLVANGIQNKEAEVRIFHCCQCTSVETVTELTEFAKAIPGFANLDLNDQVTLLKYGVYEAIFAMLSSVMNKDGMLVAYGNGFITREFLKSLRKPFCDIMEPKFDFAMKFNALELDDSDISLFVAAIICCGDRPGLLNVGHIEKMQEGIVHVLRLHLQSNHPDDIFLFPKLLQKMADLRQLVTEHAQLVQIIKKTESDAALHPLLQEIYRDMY
Procedure, shortened: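 Cells plated at 2,000/well and held overnight at 37 C, 5% CO2, then compound added by pin tool for 6 hr; after PathHunter detection reagent and 60 min at room temperature, chemiluminescence from enzyme complementation was read.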

[5] = molecular target: Nuclear receptor ROR-gamma (Homo sapiens) (UniProt P51449); experiment: qHTS assay for small molecule antagonists of the retinoid-related orphan receptor gamma (ROR-gamma) signaling pathway (AID 651802); also: series mostly up to about 92 µM; % is scaled to controls: 0 for no effect and ±100 for the full control effect; nearly all actives have a fitted effect of over 60% in size
Chain of Nuclear receptor ROR-gamma (Homo sapiens) (P51449 whole entry, looked up): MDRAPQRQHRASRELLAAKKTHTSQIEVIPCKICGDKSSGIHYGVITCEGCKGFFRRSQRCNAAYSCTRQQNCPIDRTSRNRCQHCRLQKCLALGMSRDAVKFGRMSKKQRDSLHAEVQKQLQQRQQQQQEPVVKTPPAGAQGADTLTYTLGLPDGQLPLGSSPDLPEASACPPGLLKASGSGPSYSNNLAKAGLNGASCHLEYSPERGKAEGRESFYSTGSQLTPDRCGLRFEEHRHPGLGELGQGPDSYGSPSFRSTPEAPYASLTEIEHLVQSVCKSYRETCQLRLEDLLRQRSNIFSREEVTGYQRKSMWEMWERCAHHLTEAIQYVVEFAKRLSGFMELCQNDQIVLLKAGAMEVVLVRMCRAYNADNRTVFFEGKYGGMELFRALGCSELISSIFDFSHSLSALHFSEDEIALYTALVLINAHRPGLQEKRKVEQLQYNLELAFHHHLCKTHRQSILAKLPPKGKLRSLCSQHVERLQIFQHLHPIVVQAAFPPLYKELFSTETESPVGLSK
Procedure, shortened: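 CHO cells carrying TET-inducible ROR-gamma and an ROR response element–luciferase reporter were exposed to compound, then induced with doxycycline. After 16hr at 37C, luminescence was read; lower signal indicates antagonism.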

[6] = qHTS assay for small molecule agonists of the antioxidant response element (ARE) signaling pathway measured by Nrf2-dependant transcriptional activity (AID 720636; active = well fitted curve in the direction sought with a large enough effect in the repeat runs; an effect the other way counts as inactive or inconclusive; also: % of control where 0% means no effect)
Procedure, shortened: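 Nrf2-dependent transcription read as ONE-Glo luciferase signal from ARE-luc HepG2 reporter cells after 16 hr compound treatment at 37 C, 5% CO2, in assay medium with 1% dialyzed FBS.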

[7] = qHTS assay for small molecule agonists of the antioxidant response element (ARE) signaling pathway measured by Nrf2-dependant transcriptional activity - cell viability counter screen (AID 720653; active = well fitted curve in the direction sought with a large enough effect in the repeat runs; an effect the other way counts as inactive or inconclusive; also: % is scaled to controls: 0 for no effect and ±100 for the full control effect); settings: ARE-bla HepG2 viability, CellTiter-Glo ATP luminescence, 16 h; active compounds read low
Procedure, shortened: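 ARE-bla HepG2 cells (2,000/well) rested 5 hrs at 37C/5% CO2, then exposed to compounds in DMSO for 16 hrs. Viability was read in the same wells as intracellular ATP by luminescence, 30 min at room temperature after reagent addition.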

[8] = qHTS assay for cell viability of HEK293 cells (AID 743288); settings: ATP luminescence (CellTiter-Glo), 18 h, active compounds read low; also: % is scaled to controls: 0 for no effect and ±100 for the full control effect; nearly all actives have a fitted effect of over 50% in size
Procedure, shortened: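 Parental HEK293 cells, 2,000 per well, preincubated at least 5 h at 37 C, then exposed to compounds in DMSO for 18 h at 37 C. Viability by CellTiter-Glo ATP luminescence after 30 min at room temperature.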

[9] = qHTS assay for small molecule antagonists of the retinoid-related orphan receptor gamma (ROR-gamma) signaling pathway - cell viability counter screen (AID 720652; active = well fitted curve in the direction sought with a large enough effect in the repeat runs; an effect the other way counts as inactive or inconclusive;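 also: series mostly up to about 92 µM; compound exposure lasted 16 hr before ATP read; % is scaled to controls: 0 for no effect and ±100 for the full control effect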)
Procedure, shortened: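 Counter screen in CHO cells carrying TET-inducible ROR-gamma and an ROR response element-luciferase reporter; cells plated 5 hr, compound pinned, doxycycline added, then 16 hr at 37 C. Viability read as intracellular ATP by CellTiter-Glo luminescence.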

[10] = qHTS assay to identify small molecules that stimulate interleukin-8 (IL-8) secretion (AID 651758; active = well fitted activation curve with a large enough effect in the signal ratio; the % refers to the signal ratio; also: 0% is about no effect)
Procedure, shortened: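 THP-1, 2000 cells/well; cpd 16 h, 37 C; add cryptate + XL665 anti-IL-8 Abs; RT 1-3 h; TR-FRET read.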

CCC1CO1 (stereo unspecified)
inactive: Potency [1] | Potency [2] | activation [3] 0.0109% | max response [4] -1.3% | Potency [5] | outcome [6] | max response [7] 1.19% | max response [8] 4.98%

Nc1c(Cl)cc(Cl)cc1Cl
inactive: Potency [1] | Potency [2] | activation [3] -0.694% | max response [4] -2.57% | outcome [6] | Potency [9] | max response [7] -2.36% | max response [8] -2.95%

CC(C=O)Cc1ccc(C(C)(C)C)cc1 (stereo unspecified)
inactive: Potency [1] | Potency [2] | activation [3] 0.301% and -1.84% | max response [4] -2% and -1.24% | outcome [6] | Potency [9] | max response [7] -4.71% and -17.8% | max response [8] 9% and 0.62%

Cc1ccccc1Br
inactive: Potency [1] | Potency [2] | activation [3] -0.782% | Potency [5] | outcome [6] | Potency [9] | max response [7] -8.12% | max response [8] -0.991%

C=C(C)C(N)=O
inactive: Potency [1] | Potency [2] | activation [3] -1.72% | max response [4] -6.13% | Potency [5] | outcome [6] | Potency [9] | max response [8] -1.33%

O=C(O[C@@H](C(=O)O)[C@@H](OC(=O)c1ccccc1)C(=O)O)c1ccccc1
inactive: Potency [1] | Potency [2] | activation [3] -0.0103% | max response [4] 3.38% | outcome [6] | Potency [9] | max response [7] -4.37% | max response [8] 9.93%

O=[N+]([O-])c1ccccc1CCO
inactive: Potency [1] | Potency [2] | activation [3] 0.213% | Potency [5] | outcome [6] | Potency [9] | max response [7] -3.69% | max response [8] -3.96%

Cc1ccco1
inactive: Potency [1] | Potency [2] | activation [3] -0.591% | max response [4] -4.89% | Potency [5] | outcome [6] | max response [7] -4.14% | max response [8] 3.18%

[O-]/[N+](=N\O)c1ccccc1
inactive: Potency [1] | Potency [2] | activation [3] 5.58% | max response [4] -0.0477% | Potency [5] | Potency [9] | max response [7] -5.46% | max response [8] -16.3%

CC(=O)CCc1ccccc1
inactive: Potency [1] | Potency [2] | max response [4] 0.48% | Potency [5] | outcome [6] | Potency [9] | max response [7] 0.255% | max response [8] 0.331%

CCCCN(CCO)CCCC
inactive: Potency [1] | Potency [2] | max response [4] -1.07% | Potency [5] | outcome [6] | Potency [9] | max response [7] -4.16% | max response [8] -7.26%

CCCCC(CC)COCC1CO1 (stereo unspecified)
inactive: Potency [1] | Potency [2] | max response [4] -0.684% | Potency [5] | outcome [6] | Potency [9] | max response [7] -19% | max response [8] 0.479%

CCC(C)(C)C(=O)O
inactive: Potency [1] | Potency [2] | max response [4] -5.15% | Potency [5] | outcome [6] | Potency [9] | max response [8] -3.48%

Cc1ccc(C)cc1
inactive: Potency [1] | Potency [10] | activation [3] 0.01% | max response [4] -4.74% | Potency [5] | outcome [6] | Potency [9] | max response [7] -7.71% | max response [8] -11.4%

CC(=O)Nc1ccc(N)cc1
inactive: Potency [1] | Potency [2] | activation [3] -0.109% | Potency [5] | outcome [6] | Potency [9] | max response [7] 2.9% | max response [8] -3.85%

NC(=S)NNC(N)=S
inactive: Potency [1] | Potency [2] | max response [4] 0.409% and -1.13% | Potency [5] | outcome [6] | max response [7] 1.26% and -5.12% | max response [8] -2.43% and -16.6%

ClC/C=C/CCl
inactive: Potency [1] | Potency [2] | max response [4] 1.16% | outcome [6] | max response [7] -6.38% | max response [8] 4.84%

Cc1ccc2c(c1[N+](=O)[O-])C(=O)c1ccccc1C2=O
active: Potency [1] 1.33 µM
inactive: Potency [2] | max response [4] -3.62% | Potency [5] | Potency [9] | max response [7] -12.9%

Cc1ccc(C)o1
inactive: Potency [1] | Potency [2] | activation [3] -0.971% | Potency [5] | outcome [6] | Potency [9] | max response [8] -6.28%

Nc1nc(-c2ccccc2)cs1
inactive: Potency [1] | Potency [2] | max response [4] 22.8% | Potency [9] | max response [7] 4.04% | max response [8] 0.545%

Cc1cc(C)cc(N)c1
inactive: Potency [1] | Potency [2] | activation [3] 2.65% | Potency [5] | outcome [6] | max response [7] -5.34% | max response [8] -3.25%

CC(C)(C)OCC1CO1 (stereo unspecified)
inactive: Potency [1] | Potency [2] | max response [4] -5.74% | Potency [9] | max response [7] 11% | max response [8] -0.898%

FC(F)(F)c1ccccc1Cl
inactive: Potency [1] | Potency [2] | max response [4] -1.82% | outcome [6] | max response [7] -5.26% | max response [8] 10.1%

CCOCCO
inactive: Potency [1] | Potency [2] | Potency [5] | outcome [6] | Potency [9] | max response [7] 10.2% | max response [8] -0.409%

FC(F)(F)c1cccc(Cl)c1
inactive: Potency [1] | Potency [2] | max response [4] -9.21% | Potency [5] | outcome [6] | Potency [9] | max response [7] -9.33% | max response [8] -5.31%
